Sampled rows, rich in hits. Any-hit rate of the full collection: about 4.6%.
SKKanGAS inh – blocks kanamycin growth of S. pyogenes SKKanGAS strain. BacTiter-Glo, 6 h. inhibition, % at 7.5 µM. actives 1.3% (n = 300,000). AID 1662;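 active = mean replicate score, as percent of positive control median, at least 50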;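 also: strain carries kanamycin resistance gene driven by streptokinase promoter and grows in 40 µg/ml kanamycin; loss of luminescence reflects streptokinase promoter inhibition or plain growth inhibition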
TIM10 inh – growth inhibitors of TIM10 yeast strain; S. cerevisiae TIM10 strain growth, BacTiter-Glo luminescence, 24 h; inhibition, % at 10 µM; actives 1.4% (n = 330,000); AID 463195;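 active = inhibition of 40% or more at the single tested concentration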;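 also: wild-type TIM10 isogenic control strain grown at permissive 25 °C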
tim10-1 inh – inhibits growth of tim10-1 mutant yeast | S. cerevisiae tim10-1 ts strain growth, BacTiter-Glo, 24 h | actives 2.2% (n = 330,000) | inhibition, % at 20 µM;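 active = inhibition of at least 40%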;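 also: mutant grown at 25 °C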
NALP3 yeast inh – NALP3 inhibition in yeast; actives 0.39% (n = 330,000); AID 2825; Yeast reconstituted NLRP3/ASC/caspase-1, beta-gal luminescence, 24 h; inhibition, % at 10 µM;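 active = inhibition of 50% or more; inactive = inhibition below 50%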
PfHsp90 set2 – growth inhibition of yeast expressing Plasmodium Hsp90; S. cerevisiae expressing PfHsp90, BacTiter-Glo ATP, 48 h; yeast lacking PDR1 and PDR3 efflux regulators; actives 0.32% (n = 310,000); inhibition, % at 9.4 µM; AID 504621;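 active = every replicate shows inhibition above about 80%, whatever the replicate mean, limit read from the data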
tim23-1 inh – growth inhibitors of tim23-1 mutant yeast; inhibition, % at 20 µM; S. cerevisiae tim23-1 growth, BacTiter-Glo luminescence, 24 h; actives 1.3% (n = 330,000);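 active = growth inhibition of the mutant yeast at or above 50%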;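 also: temperature-sensitive mutant grown at 25 °C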
NALP3 confirm – confirmation of NALP3 inhibitors in yeast | shares compounds with NALP3 yeast inh | yeast expressing human NALP3, luminescence | inhibition, % at 10 µM | actives 81% (n = 1,300) | AID 435006; in the data active = inhibition above about 48%
Casp1 ASC ctr – counter-screen for NALP3 inhibitors: yeast caspase-1-ASC; AID 488784; yeast expressing Caspase-1-ASC, luminescence counter screen; actives 66% (n = 1,000); shares compounds with NALP3 yeast inh; inhibition, % at 10 µM
NALP3 yeast rt – retest-confirmed inhibitor of NALP3 in yeast; shares compounds with NALP3 yeast inh; yeast expressing human NALP3, luminescence read-out; inhibition, % at 10 µM; actives 53% (n = 1,000); AID 488794
A number is an active result; i = inactive; nt = no result shown. Rule as the data show it, unless noted: active = inhibition above about 50%; inactive = the rest.

SMILES	SKKanGAS inh	TIM10 inh	tim10-1 inh	NALP3 yeast inh	PfHsp90 set2	tim23-1 inh	others
CCCOc1ccc2c3c(c(=O)oc2c1)CCCC3	i	i	i	55	i	i	NALP3 confirm=63;Casp1 ASC ctr=78;NALP3 yeast rt=64
O=S(=O)(c1ccc(Cl)s1)N1CCN(CCc2ccccc2)CC1	i	i	i	60.0	i	i	NALP3 confirm=76.3;Casp1 ASC ctr=63.0;NALP3 yeast rt=53.2
COC(=O)c1cc(-c2ccc(OC)cc2)n[nH]1	i	i	i	i	nt	i
O=[N+]([O-])c1ccc(Nc2nc(NC3CCCCC3)nc(N3CCCC3)n2)cc1	83	i	i	i	i	i
O=[N+]([O-])c1ccc(NN=Cc2cccc3ccccc23)nc1	nt	nt	nt	nt	i	nt
COc1ccc(CNC(=O)COC(=O)/C=C/c2cccc(Br)c2)cc1	i	i	i	i	i	i
O=C(Nc1ccccc1)c1ccc(S(=O)(=O)N2CCCCC2)cc1	i	i	i	52	i	i	NALP3 confirm=63;Casp1 ASC ctr=i;NALP3 yeast rt=i
O=C(NC(=S)/C(=C1\CCCCCN1)[N+](=O)[O-])c1ccccc1	nt	i	i	58.7	i	i	NALP3 confirm=54.2;Casp1 ASC ctr=64.2;NALP3 yeast rt=i
CN(C(=O)COC(=O)c1cccc(F)c1)c1ccccc1	i	i	i	i	i	i
C=CCc1ccc(OCCn2nnc3ccccc32)c(OC)c1	i	i	i	53	i	i	NALP3 confirm=63;Casp1 ASC ctr=50;NALP3 yeast rt=i
Cc1ccc(-c2nc3ccccc3[nH]2)cc1NC(=O)c1ccc2c(c1)OCO2	i	i	i	59.8	i	i	NALP3 confirm=59.3;Casp1 ASC ctr=55.8;NALP3 yeast rt=59.0
COc1cc(CCc2ccccc2)c(C(=O)O)c(O)c1CC=C(C)C	nt	nt	nt	nt	i	nt
COc1cccc(/C=C(/C(=O)OCC(=O)NC2CCCC(C)C2C)c2ccccc2)c1 (configuration not stated)	65	nt	nt	nt	i	nt
Cc1ccc(/C=C2\SC(=S)N(c3cccnc3)C2=O)cc1	i	i	i	54.1	i	i	NALP3 confirm=i
CCC(C(=O)OCC(=O)N(CC)c1c(N)n(Cc2ccccc2)c(=O)[nH]c1=O)c1ccccc1 (configuration not stated)	nt	i	i	i	i	i
COc1cccc(-c2c(NC(=O)c3ccco3)oc3ccccc3c2=O)c1	i	i	i	i	i	i
Cc1[nH]c2c(C)cccc2c1CCNC(=O)c1ccc2c(c1[N+](=O)[O-])C(=O)c1ccccc1C2=O	i	i	i	i	i	i
Cc1cccc(NCc2cc(Cl)ccc2O)n1	i	i	i	51	i	i	NALP3 confirm=i;Casp1 ASC ctr=i;NALP3 yeast rt=i
CN(C)c1ccc(C(=O)/C=C/c2ccccc2)cc1	i	i	i	52.5	i	i	NALP3 confirm=72.2;Casp1 ASC ctr=i;NALP3 yeast rt=i
O=C(Nc1cccc(Cl)c1)c1cc(-c2ccco2)on1	i	i	i	59	i	i	NALP3 confirm=74;Casp1 ASC ctr=63;NALP3 yeast rt=i
Cn1c(SCc2nc(-c3ccc(Cl)cc3)no2)nnc1-c1ccco1	i	i	i	53.3	i	i	NALP3 confirm=65.8;Casp1 ASC ctr=i;NALP3 yeast rt=i
Cc1ccc(C(C(=O)Nc2ccc3c(c2)OCO3)N(C)C(=O)Cc2c[nH]c3ccccc23)cc1 (configuration not stated)	i	i	i	i	i	i
O=C(NCCCCc1ccccc1)c1ccc(Br)cc1	i	i	i	58.7	111.7	i	NALP3 confirm=60.8;Casp1 ASC ctr=i;NALP3 yeast rt=i
COc1cc2ccccc2cc1C(=O)Nc1ccc(Cc2ccncc2)cc1	i	i	i	i	i	i
COc1ccc(OCC(=O)O/N=C(\N)c2ccc(OC)cc2)cc1	i	i	i	i	i	i
SMILES	SKKanGAS inh	TIM10 inh	tim10-1 inh	NALP3 yeast inh	PfHsp90 set2	tim23-1 inh	others
CCOc1ccc(NC(=O)CSc2ncn[nH]2)cc1	i	i	i	i	i	i
O=C(Nc1ccc2c(c1)oc1ccccc12)c1cccnc1	i	i	i	73.7	i	i	NALP3 confirm=60.4;Casp1 ASC ctr=i;NALP3 yeast rt=i
Cc1ccc(-c2csc3ncnc(Oc4ccc5c(C)cc(=O)oc5c4)c23)cc1	i	i	i	i	i	i
CCCOc1cc(C)c(S(=O)(=O)N2CCOCC2)cc1C	i	i	i	57.4	nt	i	NALP3 confirm=52.2
CCN(CC)S(=O)(=O)c1cccc(-c2nc3n(n2)Cc2ccccc2-3)c1	i	i	i	i	i	i	NALP3 confirm=i
O=[N+]([O-])c1ccc(Sc2nnnn2-c2ccccc2)nc1	i	i	i	i	nt	i
Cc1csc(=Nc2cccnc2)n1CC1CCCCC1	i	i	i	i	i	i	NALP3 confirm=i
COc1ccc(NC(=O)CCCn2cnc3ccccc3c2=O)c(OC)c1	i	i	i	i	i	i
Cc1cc(N2C(=O)c3ccc(C(=O)Nc4ccc(CC(=O)O)cc4)cc3C2=O)no1	i	i	i	i	i	i
CCOc1ccc(N2CC(C(=O)Nc3ccccc3C(=O)NC3CC3)CC2=O)cc1 (configuration not stated)	i	i	i	i	i	i
O=C1/C(=C/c2cccnc2)SC(=S)N1c1ccc(O)cc1	i	i	i	87.3	i	i	NALP3 confirm=89.2;Casp1 ASC ctr=90.0;NALP3 yeast rt=74.0
CCOc1cccc(/C=C/c2ccc3cccc(O)c3n2)c1OC	98	i	i	i	i	i
Cc1noc(C)c1CSCC(=O)Nc1cccc(C(F)(F)F)c1	nt	i	i	i	i	i
Cc1cc(NCCO)c2cc(O)ccc2n1	i	i	i	i	i	i
O=C1/C(=C/c2cccnc2)SC(=S)N1CCc1ccccc1	i	i	i	50.0	i	i	NALP3 confirm=i
O=c1c2cc(Br)ccc2nc(-c2ccc([N+](=O)[O-])cc2)n1O	i	i	i	52.9	i	i	NALP3 confirm=78.6;Casp1 ASC ctr=i;NALP3 yeast rt=62.1
COc1ccc(Cn2c(=O)sc3ccccc3c2=O)cc1	nt	i	i	51	i	i	NALP3 confirm=60;Casp1 ASC ctr=60;NALP3 yeast rt=i
O=C(C1CCN(S(=O)(=O)c2cccc3cccnc23)CC1)N1CCn2c1nc1ccccc12	i	i	i	79.5	i	i	NALP3 confirm=89.9;Casp1 ASC ctr=84.9;NALP3 yeast rt=87.4
COc1ccccc1NC(=O)Nc1nc(CC(=O)Nc2cc(F)ccc2F)cs1	82	i	i	i	i	i
CCOC(=O)c1ccc(NS(=O)(=O)c2ccc(Cl)nc2)cc1	i	i	i	i	nt	i
Nc1nc(Nc2ccccc2)nc(NCc2ccco2)c1[N+](=O)[O-]	i	i	i	i	i	i
Cc1nc(SCc2ccc(OCCC(C)C)cc2)n[nH]1	i	i	i	76	i	i	NALP3 confirm=84;Casp1 ASC ctr=93;NALP3 yeast rt=89
CCCNC(=S)N1CCC(NC(=O)c2ccc(C)cc2)CC1	i	i	i	i	i	i
CCOC(=O)c1cnn(-c2cccc(Cl)c2)c1N	i	i	i	55.9	i	i	NALP3 confirm=73.2;Casp1 ASC ctr=52.8;NALP3 yeast rt=i
CC(=O)Oc1ccccc1C(=O)Nc1ccccc1	i	i	i	52	i	i	NALP3 confirm=68;Casp1 ASC ctr=i;NALP3 yeast rt=i

Screens (PubChem BioAssay)
